# L3MBTL1 inh: qHTS Assay for the Inhibitors of L3MBTL1; Potency, µM (series often up to 57.1 µM), for inactives: at the highest dose activity, negative = inhibition, actives largely listed as inhibitors; AlphaScreen L3MBTL1–H3K9me1 peptide binding; 230,000 compounds, 0.66% hits; Lethal(3)malignant brain tumor-like protein 1 (Homo sapiens), Q9Y468; note: % is set by controls: 0 for no effect and ±100 for the full control effect; nearly all actives have a fitted effect of over 60% in size
#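 AlphaScreen proximity signal between nickel-chelate acceptor and streptavidin donor beads (final 10 ug/mL) reports binding of 50 nM L3MBTL1 to 75 nM biotin-H3 K9me1 peptide; complex incubated with compounds 30 min at room temperature; cefsulodin titration as control.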
# BAZ2B block: qHTS Assay for Inhibitors of BAZ2B; Bromodomain adjacent to zinc finger domain protein 2B (Homo sapiens), Q9UIF8; AlphaScreen BAZ2B-H3K14Ac peptide displacement; Potency, µM (titrated, usually from 114 µM), for inactives: at the highest dose activity change, negative = inhibition, most hits filed as inhibitors; 360,000 compounds, 4.4% hits; AID 504333, 2011; note: % is set by controls: 0 for no effect and ±100 for the full control effect; nearly all actives have a fitted effect of over 60% in size
#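 In this displacement format the biotinylated H3(5-23) peptide acetylated at Lys14 serves as ligand at 50 nM, with BAZ2B at 50 nM in PBS pH 7.4 containing 0.01% Tween-20. Donor and acceptor beads are 10 ug/mL final.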
# Sfp PPTase inh: qHTS Assay for Inhibitors of Bacillus subtilis Sfp phosphopantetheinyl transferase (PPTase). AID 1490, 2009. 310,000 compounds, 3.5% hits. Potency, µM, without a hit: largest response in the series, negative = inhibition, most hits filed as inhibitors. Biochemical Sfp PPTase activity, qHTS;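 note: the enzyme is Sfp with the accession as filed and its product quenches rhodamine fluorescence; 0% = enzyme reaction without inhibitor and -100% = no enzyme wells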
#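 Reaction rates are the 30-min fluorescence difference (ex 525, em 598 nm) in wells containing 15 nM Sfp, 5 uM rhodamine-CoA and 12.5 uM BHQ-2-YbbR at pH 7.6 with 10 mM MgCl2.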
# G9a inh: qHTS Assay for Inhibitors of Histone Lysine Methyltransferase G9a; Potency, µM (top dose mostly 102 µM), without a hit: at the highest dose activity, negative = inhibition, hits mostly inhibitors; G9a H3K9 monomethylation, AlphaScreen, 2 h; 350,000 compounds, 8.8% hits; Histone-lysine N-methyltransferase EHMT2 (Homo sapiens), Q96KQ7; note: % is set by controls: 0 for no effect and ±100 for the full control effect; nearly all actives have a fitted effect of over 75% in size
#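 G9a (20 nM) was preincubated 15 min with compound, then reacted 2 h at room temperature with 500 nM biotin-H3K9 peptide and 20 µM SAM. Monomethyl-H3K9 detected by AlphaScreen using anti-H3K9me1 antibody.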
# HP1b chromo inh: HTS for Inhibitors of HP1-beta Chromodomain Interactions with Methylated Histone Tails; AID 540317, 2011; Potency, µM (series often up to 114 µM), for the others: at the top dose activity change, negative = inhibition, usual class: inhibitors; 390,000 compounds, 0.56% hits; AlphaScreen HP1-beta / biotin-H3K9me3 peptide binding; Chromobox protein homolog 1 (Homo sapiens), P83916; note: nearly all actives have a fitted effect of over 70% in size
#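 AlphaScreen: HP1-beta (50 nM) preformed 30 min with biotin-H3(1-18)K9me3 peptide (50 nM) in PBS pH 7.4, 0.01% Tween-20. Compound added for 30 min at RT, then streptavidin donor/nickel chelate acceptor beads (10 ug/mL) for 30 min.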
# JMJD2A Tudor inh: qHTS Assay for Inhibitors of JMJD2A-Tudor Domain; 390,000 compounds, 4.4% hits; Potency, µM (doses to about 114 µM), for inactives: at the top dose activity change, negative = inhibition, actives largely listed as inhibitors; AID 504339, 2011; AlphaScreen JMJD2A-Tudor / H3K4me3 peptide binding; note: % is set by controls: 0 for no effect and ±100 for the full control effect; nearly all actives have a fitted effect of over 50% in size
# Target sequence (O75164 whole entry, looked up, the tested form may be a part): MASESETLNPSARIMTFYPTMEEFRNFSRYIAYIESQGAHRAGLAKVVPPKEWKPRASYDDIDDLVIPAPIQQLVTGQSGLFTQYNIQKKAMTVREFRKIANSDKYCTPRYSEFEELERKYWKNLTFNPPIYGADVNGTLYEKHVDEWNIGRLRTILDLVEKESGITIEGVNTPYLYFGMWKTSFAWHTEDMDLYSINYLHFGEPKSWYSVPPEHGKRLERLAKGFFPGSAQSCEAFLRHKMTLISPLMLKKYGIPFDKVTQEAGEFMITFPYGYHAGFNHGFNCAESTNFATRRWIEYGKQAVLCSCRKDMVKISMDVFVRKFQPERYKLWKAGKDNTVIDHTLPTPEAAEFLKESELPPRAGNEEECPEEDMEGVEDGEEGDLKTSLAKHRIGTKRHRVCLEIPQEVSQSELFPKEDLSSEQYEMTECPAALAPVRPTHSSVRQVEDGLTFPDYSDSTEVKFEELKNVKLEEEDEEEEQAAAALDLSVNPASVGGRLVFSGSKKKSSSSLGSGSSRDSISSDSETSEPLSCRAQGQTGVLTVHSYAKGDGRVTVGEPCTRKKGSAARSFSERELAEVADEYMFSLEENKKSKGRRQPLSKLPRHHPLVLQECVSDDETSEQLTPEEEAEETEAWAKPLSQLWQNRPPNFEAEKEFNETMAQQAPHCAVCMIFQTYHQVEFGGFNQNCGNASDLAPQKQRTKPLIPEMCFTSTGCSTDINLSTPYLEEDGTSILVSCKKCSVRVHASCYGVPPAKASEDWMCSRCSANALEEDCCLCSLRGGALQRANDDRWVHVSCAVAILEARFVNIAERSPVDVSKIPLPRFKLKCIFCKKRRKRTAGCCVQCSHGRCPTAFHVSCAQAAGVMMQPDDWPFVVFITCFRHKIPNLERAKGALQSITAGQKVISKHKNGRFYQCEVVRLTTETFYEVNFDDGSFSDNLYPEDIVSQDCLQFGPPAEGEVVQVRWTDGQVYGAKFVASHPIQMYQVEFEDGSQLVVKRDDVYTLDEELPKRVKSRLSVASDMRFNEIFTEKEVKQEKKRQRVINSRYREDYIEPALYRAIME
# An asterisk follows results filed as active; ? = inconclusive; nt = no result given; ! = not confirmed by another sample; [ ] = another dose, or the depositor's remark. A selection: hits, their analogues and other compounds. The true share with any hit is near 12%. Calls come from the whole dose curve; as a rule, active = well fitted curve in the direction sought with a large enough effect; inconclusive = small, poorly fitted or top-dose-only effect, or another doubt; inactive = no such curve, though single readings can be large; an effect the other way counts as inactive or inconclusive. Potency is the fitted concentration of half-maximal effect.
SMILES,L3MBTL1 inh,BAZ2B block,Sfp PPTase inh,G9a inh,HP1b chromo inh,JMJD2A Tudor inh
COc1ccc2[nH]c(C)c(C(=O)CN3CCN(C(=O)c4ccco4)CC3)c2c1,0%,1%,-7%,50µM*,16%,-17%
Cn1c(O)c(N=NC(=S)Nc2ccccc2F)c2cc(S(=O)(=O)N3CCOCC3)ccc21,nt,4%,22%,32µM*,-4%,?
N#C/C(=C\c1ccc(O)c(O)c1)C(=O)Nc1cccc2ncccc12,nt,?,-27%,8.9µM*,-8%,?
COc1ccc2c(C(=O)NCc3ccc4c(c3)OCO4)c(-c3ccc(S(C)(=O)=O)cc3)sc2c1,-3%,nt,nt,nt,23%,-9%
CC(=O)NC(CC(=O)NCCN1C(=O)S/C(=C\c2ccccc2)C1=O)c1ccccc1 (stereo not given),9%,-3%,-23%,56µM*,21%,-16%
COc1cccc(OC)c1OCCNCCO,?,2%,2%,5%[59 µM],45%,-3%
CCCN1CCN(S(=O)(=O)c2c(C)[nH]c(C)c2C(=O)N2CCCCC2)CC1,nt,-4%,19%,0%[59 µM],44%,-8%
NC(=O)C1CCN(Cc2ccc(OCc3ccccc3)cc2)CC1,1%,56µM*,-5%,10µM*,?,3.5µM*
CCN(CC)CCOC(=O)c1ccc(NC(=O)Cn2ncc3c([nH]c4ccc(C)cc43)c2=O)cc1,nt,3%[57.1 µM],nt,-41%[59 µM],27%,-8%
CC(NCc1ccco1)C(=O)N1CCc2ccccc2C1 (stereo not given),4%[11.4 µM],56µM*,-3%,?,?,11µM*
Clc1ccccc1OCCCOc1cccc2cccnc12,4%[2.29 µM],34%,-3%,15%[0.501 µM],24%,8%
CCN(CC)CCCNC(=O)c1ccc2c(c1)sc1nc(-c3ccc(C)cc3)cn12,nt,40µM*,nt,11µM*,-10%,?
CC(=O)C1=C(c2ccccc2)NC(=O)NC1c1ccccc1 (stereo not given),0%,11%,8%,nt,36%,-12%
CCCCn1c(CCC(=O)O)ccc1-c1cccs1,-10%,?,?,?,-5%,?
O=C1C(=O)N(c2cccc(Cl)c2)C(c2ccccc2[N+](=O)[O-])/C1=C(\O)c1ccccc1 (stereo not given),0%,79µM*,22µM*,28µM*,-8%,?
Cn1cc(C(=O)CCl)c2ccccc21,2%,4%,1%,-8%[0.501 µM],43%,-14%
COc1cccc(Cn2c(=O)c(CCc3ccccc3)nc3cnc(N4CCN(C)CC4)nc32)c1,nt,nt,?,-5%[0.501 µM],nt,nt
CCC(=O)c1cc(-c2nc3ccccc3n2C)n(C)c1,-4%,2%,-8%,-4%[59 µM],19%,-24%
COC(=O)C(C)Sc1nc2c(c(=O)n(C)c(=O)n2C)n1CCC(C)C (stereo not given),3%,-2%,-14%,79µM*,20%,12%
CC(=O)c1c(C)[nH]c(C(=O)OCC(=O)N2CCN(S(=O)(=O)c3ccc(C)cc3)CC2)c1C,1%,50µM*,nt,1%[12.7 µM],5%,-11%
c1ccc(CCc2nn3c(C4COc5ccccc5O4)nnc3s2)cc1 (stereo not given),-15%,9%,-72%,3.5µM*,?,?
Cn1c(/C=N/NC(=O)c2ccccc2Br)nc2ccccc21,-1%,8%[57.1 µM],?,33%[0.501 µM],35%,-17%
COc1ccccc1CN(C)C(=O)CN1CCN(C(=O)c2cccs2)CC1,0%,2%,nt,-41%[12.7 µM],30%,-9%
Cc1ccc2c(c1)CCCN2CC(=O)Nc1cc(S(=O)(=O)N2CCCC2)ccc1Cl,-28%,?,nt,?,0%,?
CSCCC(NC(=O)c1ccccc1Br)C(=O)NNC(=O)c1ccco1 (stereo not given),3%,10%,nt,14%[59 µM],32%,-3%
SMILES,L3MBTL1 inh,BAZ2B block,Sfp PPTase inh,G9a inh,HP1b chromo inh,JMJD2A Tudor inh
Cc1ccc(CNC(=O)CSc2ncn[nH]2)cc1,nt,9%,13%,12%[59 µM],42%,-5%
O=C(O)C(=O)/C(=C\c1ccsc1)c1ccc2ccccc2n1,nt,-6%,3%,?,5%,89µM*
CC(C)Cn1c(N)c(C(=O)COC(=O)[C@@H]2CCCN2C(=O)c2cccs2)c(=O)n(C)c1=O,2%,-5%,14%,9%,33%,-14%
CN(CCCNC(=O)c1cn(C)c2ccc(S(=O)(=O)N(C)C)cc2c1=O)c1ccccc1,-20%,?,5%,50µM*,-1%,?
CN(C)CCC1(C2=CCCC2)CC/C(=C/c2ccc(Cl)cc2)C1=O (stereo not given),nt,nt,nt,nt,-6%,-30%
CN(C(=O)c1ccncc1)c1nnc(-c2cccnc2)s1,nt,-5%,18%,16%[59 µM],18%,-11%
COc1ccc(-c2ccc3ncnc(NCC4CCCO4)c3c2)cc1OC (stereo not given),nt,nt,nt,nt,nt,-35%
COc1cc(CN(C)CC2CCCN(CCc3cccc(C(F)(F)F)c3)C2)ccc1O (stereo not given),-9%,-32%,12%,45µM*,18%,-25%
Cc1nc(N2CCCCC2)c2ccsc2n1,nt,5µM*,?,20µM*,?,0.79µM*
COCCNC(=O)c1cc2c(=O)n3cccc(C)c3nc2n1C,1%,0%,18%,28µM*,38%,6%
O=C(N/N=C/C1CCCCC1)c1ccccn1,-4%,?,3%,52%[12.7 µM],73%,-17%
C=C(CN(C)C)C(=O)c1cc(OC)c(OC)cc1OC,nt,nt,nt,nt,?,79µM*
Cn1c(=O)n(C)c2cc(NS(=O)(=O)c3ccc(C(C)(C)C)cc3)c(NCc3ccccc3)cc21,nt,40µM*,nt,14µM*,?,22µM*
c1ccc(CCSc2nccn2-c2ccccc2)cc1,?,40µM*,3%,45µM*,?,?
Cc1ccc(S(=O)(=O)NCl)cc1,nt,nt,5.6µM*,?,nt,nt
Cc1ccccc1Nc1cc2ccccc2c(=O)[nH]1,-14%,-35%,-16%,?,-9%,45µM*!
CC1(C)CN(C(Cc2ccccc2)C(N)=O)C1=O (stereo not given),nt,3%,10%,15%,32%,9%
CC(C)Oc1ccc(C2C(C#N)=C(N)Oc3c2oc(CO)cc3=O)cc1 (stereo not given),nt,-19%,-1%,-29%,46%,-6%
O=C1OC(c2ccccc2)(c2cc(Br)c(O)c(Br)c2)c2ccccc21 (stereo not given),nt,nt,nt,nt,-21%,-36%
COc1cc(C2C(=O)N(C3CCCCCC3)CC(=O)N2CCc2ccccc2)ccc1OC(C)C (stereo not given),nt,-3%,nt,-4%[59 µM],35%,-11%
